Test [1] in a line: qHTS assay for small molecule disruptors of the mitochondrial membrane potential - 1 hr assay (AID 651754; calls by dose curve; further: nearly all actives have a fitted effect of over 35% in size; further: potency means the concentration at half of the fitted maximal effect). In a few lines: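 In this qHTS format, a 1 hr compound treatment of HepG2 cells precedes Mito-MPS staining, and membrane potential is judged from aggregate (red) against monomer (green) fluorescence intensity.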
A general note: Quantitative high-throughput screening tests each substance at several concentrations.

The target in test [2] is Tumor necrosis factor (Homo sapiens) (UniProt P01375). Nature of the test: qHTS assay to identify small molecules that stimulate Tumor Necrosis Factor-alpha (TNF-alpha) secretion (AID 651757; active means well fitted curve in the direction sought with a large enough effect in the signal ratio; the % refers to the signal ratio; further: 0% is about no effect). The method in brief: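 Using 3000 THP-1 cells per well, compounds and controls were applied for 17 hrs at 37 C. Detection followed with two labeled anti-TNF-alpha antibodies (cryptate donor, XL665 acceptor) for 3 hr at room temperature, measured by TR-FRET.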

Test [3] is described as follows: qHTS assay for environmental chemicals that activate the Aryl hydrocarbon Receptor (AhR) signaling pathway (AID 651777). Further: nearly all actives have a fitted effect of over 15% in size. Further: potency means the concentration at half of the fitted maximal effect. On activation: % of control where 0% means no effect. As to conditions: 1A2-DRE human hepatoma cells, luciferase, 24 h; activation: active compounds read high. In a few lines: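 Induction of CYP1A2 transcription through AhR is detected by luciferase in 1A2-DRE hepatoma cells. Compounds or DMSO act for 24 hr at 37 C before a 30 min One-Glo step at room temperature.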

The target of test [4] is Peroxisome proliferator-activated receptor alpha (Homo sapiens) (UniProt Q07869). The test is described as follows: qHTS assay for small molecule agonists of the peroxisome proliferator-activated receptor alpha (PPARalpha) signaling pathway (AID 651778). Further: % of control where 0% means no effect. As to conditions: PathHunter PPARalpha complementation, chemiluminescence, 6 h; active compounds read high. The method in brief: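 Enzyme-fragment complementation assay in which ligand-bound PPARalpha translocates and forms an active enzyme that generates chemiluminescence. Cells were plated overnight, exposed to compound for 6 hr at 37 C, and then given detection reagent for 60 min at room temperature.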

A short description of test [5]: qHTS assay for small molecule disruptors of the mitochondrial membrane potential - 5 hr assay (AID 651755; calls by dose curve; further: nearly all actives have a fitted effect of over 40% in size; further: potency means the concentration at half of the fitted maximal effect). In a few lines: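 Read-out: ratiometric Mito-MPS fluorescence, green monomer (ex 490/em 535) vs red mitochondrial aggregate (ex 540/em 590). HepG2 cells treated 5 hr at 37C before 30 min dye loading.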
The nature of test [6]: qHTS assay to identify small molecules that stimulate interleukin-8 (IL-8) secretion (AID 651758; active means well fitted activation curve with a large enough effect in the signal ratio; the % refers to the signal ratio; further: potency means the concentration at half of the fitted maximal effect; on activation: 0% is about no effect). The method in brief: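 Compounds are added to THP-1 cells (2000 per well) and left 16 hrs at 37 C. A labeled anti-IL-8 antibody pair is then added, and IL-8 secretion is measured by time-resolved FRET after 1-3 hrs at room temperature.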
In test [7] the target is Tyrosine-protein kinase Yes (Homo sapiens) (UniProt P07947). The test is described as follows: qHTS for small molecule inhibitors of Yes1 kinase: Primary Screen (AID 686947).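 Further: plate controls were DMSO with enzyme for no effect and no-enzyme DMSO wells for full effect; nearly all actives have a fitted effect of over 60% in size.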 The method in brief:
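In this qHTS format, inhibition is expressed relative to DMSO controls with enzyme (maximum) and without enzyme (minimum). The 60 min room-temperature reaction uses 0.1 mM ATP, with ADP detected by luminescence.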

Test [8] can be described thus: qHTS for small molecule inhibitors of Yes1 kinase: Counter Assay (AID 686950).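 Further: no kinase present so only ADP-Glo detection of a fixed ADP amount is tested; luminescence from ADP-Glo reporting ADP in a fixed ATP and ADP mixture; series mostly up to about 77 µM; 0% = DMSO wells with ATP plus ADP and -100% = ATP-only wells without ADP.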 In a few lines:
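No kinase present; 0.08 mM ATP + 0.02 mM ADP in 50 mM Tris pH 7.5, 10 mM MgCl2, 150 mM NaCl, 1 mM DTT; 20 min compound preincubation, 60 min RT, ADP-Glo luminescence, normalized to ATP/ADP (max) and ATP-only (min).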

Test [9] has as its target DNA polymerase iota (Homo sapiens) (UniProt Q9UNA4). Nature of the test: qHTS for Inhibitors of Polymerase Iota: Confirmatory Assay for Cherry-picked Compounds (AID 720496). Further: potency means the concentration at half of the fitted maximal effect. Conditions: Pol iota primer extension, TAMRA/BHQ fluorescence. The text has this: DNA polymerases, such as polymerase iota (Pol iota), are involved in DNA repair. Pol iota specifically plays an important role in translesion synthesis, where the normal high-fidelity DNA polymerases cannot proceed and DNA synthesis stalls. […] Thus, while Pol eta and most likely Pol iota's normal functions are to protect humans against the deleterious consequences of DNA damage, under certain conditions they can have deleterious effects on human health. As a consequence, small molecule inhibitors of Pol iota (identified from a high throughput replication assay) have potential therapeutic applications. A 1536-well format, fluorescence based, high-throughput screen (AID 588590) is developed in collaboration with the National Institute of Child Health & Human Development (NICHD) to screen for inhibitors of the […]. This screen is used to validate the activity of the selected compounds from the primary assay against the […]. Inhibition is the desired outcome for this assay. […]
Three microliters of reagents (buffer in column 3 and 4 as negative control while 10 nM Pol iota in columns 1, 2, and 5-48) were dispensed into a 1536-well black solid-bottom plate. […] The assay plates were initially read after 0 min and again after 10 min of kinetic reaction using the PerkinElmer Viewlux reader equipped with 525 nm excitation and 598 nm emission filters.

Test [10] has as its target DNA polymerase kappa (Homo sapiens) (UniProt Q9UBT6). The test is described as follows: qHTS for Inhibitors of Polymerase Kappa: Confirmatory Assay for Cherry-picked Compounds (AID 720501). Further: potency means the concentration at half of the fitted maximal effect. As to conditions: purified Pol-kappa, fluorescent strand-displacement substrate. The method in brief: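 10 nM human Pol-kappa was preincubated with compound 15 min at room temperature, then 50 nM (final) primer/template substrate with TAMRA-labeled reporter strand and BHQ-2-labeled template added. Fluorescence (Ex 525, Em 598 nm) read at 0 and 10 min.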

Values joined by “and” are separate entries in the source; they are usually repeats but may differ in a detail not shown here. Equal values may be shown once. A number with no mark means an inactive call. Inconclusive results are not listed. Some structures have more than one record in an assay (separate samples or runs), and their calls can disagree. The list shows a part of the results. Active and inactive are the calls of the source. Unless noted, the call rests on the fitted dose curve; in most records, active means well fitted curve in the direction sought with a large enough effect; inconclusive means small, poorly fitted or top-dose-only effect, or another doubt; inactive means no such curve, though single readings can be large; an effect the other way counts as inactive or inconclusive.

Chain of Peroxisome proliferator-activated receptor alpha (Homo sapiens) (Q07869 whole entry, looked up, the tested form may be a part): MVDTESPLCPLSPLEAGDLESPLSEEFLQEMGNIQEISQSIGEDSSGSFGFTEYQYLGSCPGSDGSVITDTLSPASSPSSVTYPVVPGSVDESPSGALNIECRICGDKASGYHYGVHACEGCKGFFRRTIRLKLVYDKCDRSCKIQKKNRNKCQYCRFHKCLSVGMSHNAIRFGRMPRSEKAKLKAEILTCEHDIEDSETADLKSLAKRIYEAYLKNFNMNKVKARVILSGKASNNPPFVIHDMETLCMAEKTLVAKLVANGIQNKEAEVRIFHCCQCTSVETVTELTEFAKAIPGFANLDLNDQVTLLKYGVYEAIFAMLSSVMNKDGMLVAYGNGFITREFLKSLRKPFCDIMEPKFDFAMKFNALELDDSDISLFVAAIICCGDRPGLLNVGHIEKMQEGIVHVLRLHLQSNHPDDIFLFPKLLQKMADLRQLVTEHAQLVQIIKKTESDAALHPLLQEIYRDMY
Chain of Tumor necrosis factor (Homo sapiens) (P01375 whole entry, looked up): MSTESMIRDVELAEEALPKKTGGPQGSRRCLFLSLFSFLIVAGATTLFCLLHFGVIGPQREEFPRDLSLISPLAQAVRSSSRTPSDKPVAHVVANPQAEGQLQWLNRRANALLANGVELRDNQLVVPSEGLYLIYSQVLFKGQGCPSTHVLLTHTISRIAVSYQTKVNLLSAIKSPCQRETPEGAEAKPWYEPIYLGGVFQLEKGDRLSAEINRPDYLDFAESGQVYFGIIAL
Chain of Tyrosine-protein kinase Yes (Homo sapiens) (P07947 whole entry, looked up): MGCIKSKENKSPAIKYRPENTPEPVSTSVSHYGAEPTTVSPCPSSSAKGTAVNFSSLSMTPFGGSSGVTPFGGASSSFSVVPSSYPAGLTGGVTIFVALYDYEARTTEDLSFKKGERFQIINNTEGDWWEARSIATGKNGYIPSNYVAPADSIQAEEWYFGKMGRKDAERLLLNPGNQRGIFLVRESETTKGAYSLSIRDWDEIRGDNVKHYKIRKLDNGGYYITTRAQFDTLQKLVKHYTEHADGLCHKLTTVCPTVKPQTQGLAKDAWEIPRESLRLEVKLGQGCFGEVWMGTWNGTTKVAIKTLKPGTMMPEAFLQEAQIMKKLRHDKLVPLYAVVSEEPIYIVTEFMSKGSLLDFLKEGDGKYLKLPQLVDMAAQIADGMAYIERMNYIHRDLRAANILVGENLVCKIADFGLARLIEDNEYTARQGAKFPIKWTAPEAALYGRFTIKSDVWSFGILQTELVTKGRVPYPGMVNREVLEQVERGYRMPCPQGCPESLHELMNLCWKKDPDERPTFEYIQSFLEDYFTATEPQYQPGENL
Chain of DNA polymerase kappa (Homo sapiens) (Q9UBT6 whole entry, looked up): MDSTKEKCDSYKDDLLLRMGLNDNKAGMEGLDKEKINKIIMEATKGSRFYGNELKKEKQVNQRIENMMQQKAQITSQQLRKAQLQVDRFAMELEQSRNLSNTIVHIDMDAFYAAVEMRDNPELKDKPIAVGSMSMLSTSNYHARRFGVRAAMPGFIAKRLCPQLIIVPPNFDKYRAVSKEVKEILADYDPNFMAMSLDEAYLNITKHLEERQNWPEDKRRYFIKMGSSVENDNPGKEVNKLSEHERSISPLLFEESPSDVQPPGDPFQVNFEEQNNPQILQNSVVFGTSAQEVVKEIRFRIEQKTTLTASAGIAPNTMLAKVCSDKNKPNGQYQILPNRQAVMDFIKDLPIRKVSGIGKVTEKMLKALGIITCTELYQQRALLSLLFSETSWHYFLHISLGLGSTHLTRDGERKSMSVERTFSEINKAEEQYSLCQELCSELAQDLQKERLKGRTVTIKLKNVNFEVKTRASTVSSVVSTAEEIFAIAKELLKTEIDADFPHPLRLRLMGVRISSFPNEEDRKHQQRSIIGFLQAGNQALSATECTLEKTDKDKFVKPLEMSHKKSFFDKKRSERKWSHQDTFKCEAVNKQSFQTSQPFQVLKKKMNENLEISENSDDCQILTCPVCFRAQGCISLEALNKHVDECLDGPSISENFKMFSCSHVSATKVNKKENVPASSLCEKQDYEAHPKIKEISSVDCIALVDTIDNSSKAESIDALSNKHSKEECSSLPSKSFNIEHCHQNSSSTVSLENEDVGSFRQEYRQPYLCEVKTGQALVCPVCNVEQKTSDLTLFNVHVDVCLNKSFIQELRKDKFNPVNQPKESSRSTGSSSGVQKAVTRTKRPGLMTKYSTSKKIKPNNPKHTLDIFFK
Chain of DNA polymerase iota (Homo sapiens) (Q9UNA4 whole entry, looked up): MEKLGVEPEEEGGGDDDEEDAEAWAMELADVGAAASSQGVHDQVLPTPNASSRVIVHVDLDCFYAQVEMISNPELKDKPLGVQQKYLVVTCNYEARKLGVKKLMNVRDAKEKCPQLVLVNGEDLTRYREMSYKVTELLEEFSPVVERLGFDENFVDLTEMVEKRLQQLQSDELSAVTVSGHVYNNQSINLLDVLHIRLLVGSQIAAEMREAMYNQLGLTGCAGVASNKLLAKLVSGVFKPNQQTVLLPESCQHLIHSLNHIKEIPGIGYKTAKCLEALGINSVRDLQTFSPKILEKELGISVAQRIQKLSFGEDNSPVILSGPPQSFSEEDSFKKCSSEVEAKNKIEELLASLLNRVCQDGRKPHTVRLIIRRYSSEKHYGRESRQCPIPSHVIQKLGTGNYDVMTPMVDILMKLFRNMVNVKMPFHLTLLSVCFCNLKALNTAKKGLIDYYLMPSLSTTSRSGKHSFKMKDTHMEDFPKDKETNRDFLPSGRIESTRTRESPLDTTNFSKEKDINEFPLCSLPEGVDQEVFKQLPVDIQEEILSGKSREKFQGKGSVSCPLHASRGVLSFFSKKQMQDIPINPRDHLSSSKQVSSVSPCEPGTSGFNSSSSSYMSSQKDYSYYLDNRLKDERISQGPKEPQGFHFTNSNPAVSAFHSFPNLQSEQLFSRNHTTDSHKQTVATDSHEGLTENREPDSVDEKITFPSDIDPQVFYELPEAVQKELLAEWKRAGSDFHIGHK

Take `N=C1N=C(N)c2cc3ccccc3cc21`: the Potency in test [1] is 6.68 µM (active). In addition, the outcome in test [2] was inactive. The activation in test [3] is 12.9%. The max response in test [4] was -3.58%.
On to `CN(C)c1ccc(C(=C2C=CC(=[N+](C)C)C=C2)c2ccccc2)cc1`, for which the Potency in test [1] was 0.75 µM (active); in test [5], 0.841 µM (active). The max response in test [4] was -10.3%.
Turning to `CN(C)c1ccc(N=NS(=O)(=O)O)cc1`, the results for the Potency in test [1], in [5] and in test [3] were 15 µM (active), 8.41 µM (active) and 70.8 µM (active), respectively. Further, the activation in test [3] is 10.4%. The max response in test [4] is -7.89% and -1.86%.
With `NCCO`, the result in test [2] was inactive. Besides, the activation in [3] is -0.695%. Moreover, in [4], the max response was -2.8%.
Consider `S=c1[nH]c2ccccc2s1`, for which the Potency entry in test [6] is “inactive”. In [4], the max response was -10.8% and -7.19%.
For `O=C(O)c1cc(O)c(O)c(O)c1`, the Potency result in test [1] and in test [5] was “inactive” throughout. Also, in test [3], the activation was -0.689%. Besides, in test [4], the max response is -13%.
For `CC1(C)S[C@@H]2[C@H](NC(=O)[C@H](N)c3ccccc3)C(=O)N2[C@H]1C(=O)O`, in [2], the call was inactive. In addition, the activation in test [3] is 0.371%. Further, the max response in [4] is -1.69%.
Consider `Nc1nc2ccc([N+](=O)[O-])cc2s1`, for which the Potency in test [1] and in [5] was 16.8 µM (active) each time. Also, the activation in test [3] was 8.89%. Also, the max response in [4] is -11%.
For `COc1cc(/C=C/C(=O)CC(=O)/C=C/c2ccc(O)c(OC)c2)ccc1O`, the Potency was 3.76 µM (active) in test [1] and 5.96 µM (active) in test [5]. Also, the max response in [4] is -5.38%.
In the case of `C=CCCCCCCCCC(=O)O`, the activation in test [3] was 1.9%. In addition, the max response in test [4] is 3.91%.
For the compound `CN1CCC[C@H]1c1cccnc1`, the Potency entry in test [1] and in test [5] was “inactive” throughout. Besides, in [2], the compound was called inactive. In test [3], the activation is 0.841% and 0.227%. Further, in test [4], the max response was -3.15% and -0.899%.
As for `Nc1ccc([N+](=O)[O-])cc1O`, the activation in test [3] is 7.01%. Besides, the max response in test [4] was -5.57% and -3.71%.
`Oc1ccccc1O`: the max response in test [4] is -0.837%.
Regarding `C#C[C@]1(O)CC[C@H]2[C@@H]3CCc4cc(O)ccc4[C@H]3CC[C@@]21C`, the Potency entry in test [1] and in test [5] was “inactive” each time. In addition, the result in [2] was inactive. In addition, the Potency in test [6] was 75 µM (active). The activation in [3] was -0.528% and -0.741%. For the same compound, the max response in test [4] is -1.9% and -2.24%.
For `O=c1cc(-c2ccccc2)oc2ccccc12`, the Potency in test [3] is 50.1 µM (active) and 44.7 µM (active). In test [4], the max response was 0.229% and -0.923%.
As to `CN1[C@@H]2CC[C@H]1CC(OC(=O)C(CO)c1ccccc1)C2` (some centres undefined), in test [3], the activation is -1.81%.
`CN1CC(=O)N/C1=N/C(=O)Nc1cccc(Cl)c1`: the compound was called inactive in test [7] and in [8].
Turning to `Nc1ccc(O)c(C(=O)O)c1`, in [3], the activation is 0.023% and -1.58%. Further, the max response in test [4] is -9.31% and -0.252%.
As to `CCCOC(=O)c1ccc(O)cc1`, the call in [2] was inactive. Also, the Potency entry in [6] is “inactive”. For the same compound, the activation in test [3] was 3.41% and 2.32%. Further, the max response in [4] was 0.116% and 2.06% and -4.76%.
As for `O=C(O)[C@H](O)[C@@H](O)[C@H](O)[C@H](O)CO`, in test [3], the activation was -0.169%. The max response in [4] was -0.488%.
In the case of `CCCCCCCCCCCCCCCC(=O)OC(C)C`, in test [4], the max response is 0.689%.
`Nc1cc(-c2ccncc2)c[nH]c1=O`: the activation in test [3] is -0.684%. Also, the max response in test [4] is -1.14%.
Turning to `O=C1CN(/N=C/c2ccc([N+](=O)[O-])o2)C(=O)N1`, the Potency in test [1] was 37.6 µM (active). In addition, the Potency entry in test [6] is “inactive”. For the same compound, the activation in test [3] was 4.15%. For the same compound, in [4], the max response is -1.28%.
As for `Nc1ccc(O)c([N+](=O)[O-])c1`, the Potency in test [1] is 33.5 µM (active). The activation in [3] was 4.17% and 0.649%. In [4], the max response was -1.01% and 0.176%.
As for `COc1cc(CNC(=O)CCCC/C=C/C(C)C)ccc1O`, the Potency result in [1] and in [5] was “inactive” each time. Also, the compound was called inactive in test [2]. For the same compound, the activation in test [3] is -0.69% and 1.8%. In addition, the max response in test [4] was -1.35% and 5.82%.
Regarding `CC(C)OC(=O)c1cc(C(=O)OC(C)C)cc([N+](=O)[O-])c1`, in [3], the activation is 4%. Further, in [4], the max response is 0.0203%.
In the case of `C=CCc1cccc(/C=N/NC(=O)CN2CCN(Cc3ccccc3)CC2)c1O`, the outcome in test [7] and in [8] was inactive.
Turning to `c1ccc2sc(SSc3nc4ccccc4s3)nc2c1`, the call in test [2] was inactive. For the same compound, the activation in test [3] is -0.44% and 3.22%. Also, the max response in test [4] is -2.43% and -7.65%.
Consider `CO/N=C(\C(=O)N[C@@H]1C(=O)N2C(C(=O)O)=C(COC(C)=O)CS[C@H]12)c1csc(N)n1` (stereo in doubt), for which the Potency in test [9] is 18.9 µM (active); in [10] it was 9.47 µM (active) and 8.44 µM (active).

The values are drawn from PubChem BioAssay (NCATS).
